Consider five sequences from publication PMC11006913.

Where a chain is given by its changes, count along the chain named.

What all share (assay): PBM; 200 nM protein, PBS
Conditions in all cases: dsDNA, one strand shown

The target of assay [1] is T1, SIX6 (Homo sapiens, UniProt O95475 114-200, L167I).
T1 sequence: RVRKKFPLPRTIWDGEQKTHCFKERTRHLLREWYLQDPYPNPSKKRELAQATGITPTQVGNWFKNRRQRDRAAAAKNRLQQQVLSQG

In assay [2] the target is T2, SIX6 (Homo sapiens, UniProt O95475 114-200, L143V).
T2 sequence: T1 sequence with L30V, I54L

Assay [3] has as its target T3, SIX6 (Homo sapiens, UniProt O95475 114-200, H141N).
T3 sequence: T1 sequence with H28N, I54L

The target of assay [4] is T4, SIX6 (Homo sapiens, UniProt O95475 114-200, T165P).
T4 sequence: T1 sequence with T52P, I54L

In assay [5] the target is T5, SIX6 (Homo sapiens, UniProt O95475 114-200, L167M).
T5 sequence: T1 sequence with I54M

For assay [6], the target named is T6, SIX6 (Homo sapiens, UniProt O95475 114-200, L143M).
T6 sequence: T1 sequence with L30M, I54L

Assay [7] deals with T7, SIX6 (Homo sapiens, UniProt O95475 114-200, L143I).
T7 sequence: T1 sequence with L30I, I54L

Assay [8] has as its target T8, SIX6 (Homo sapiens, UniProt O95475 114-200, T165G).
T8 sequence: T1 sequence with T52G, I54L

The target in assay [9] is T9, SIX6 (Homo sapiens, UniProt O95475 114-200, T139Q).
T9 sequence: T1 sequence with T26Q, I54L

Assay [10] addresses T10, SIX6 (Homo sapiens, UniProt O95475 114-200, T165A).
T10 sequence: T1 sequence with T52A, I54L

Assay [11] has as its target T11, SIX6 (Homo sapiens, UniProt O95475 114-200, L167V).
T11 sequence: T1 sequence with I54V

For assay [12], the target named is T12, SIX6 (Homo sapiens, UniProt O95475 114-200).
T12 sequence: T1 sequence with I54L

For assay [13], the target named is T13, SIX6 (Homo sapiens, UniProt O95475 114-200, T165I).
T13 sequence: T1 sequence with T52I, I54L

For GAAAGCGC, the binding signal with SIX6 [1] is 8.91 upbm affinity estimate (log intensity, higher = more binding, comparable within an allelic series); with SIX6 [2] it was 8.99 upbm affinity estimate (log intensity, higher = more binding, comparable within an allelic series); in the assay with SIX6 [3] it was 8.85 upbm affinity estimate (log intensity, higher = more binding, comparable within an allelic series); in the assay with SIX6 [4], 9.04 upbm affinity estimate (log intensity, higher = more binding, comparable within an allelic series); with SIX6 [5], 8.97 upbm affinity estimate (log intensity, higher = more binding, comparable within an allelic series); with SIX6 [6], 8.96 upbm affinity estimate (log intensity, higher = more binding, comparable within an allelic series). The binding signal with SIX6 [7] was 8.97 upbm affinity estimate (log intensity, higher = more binding, comparable within an allelic series); in the assay with SIX6 [8], 9 upbm affinity estimate (log intensity, higher = more binding, comparable within an allelic series); with SIX6 [9] it was 9 upbm affinity estimate (log intensity, higher = more binding, comparable within an allelic series); in the assay with SIX6 [10], 9.02 upbm affinity estimate (log intensity, higher = more binding, comparable within an allelic series); in the assay with SIX6 [11], 8.93 upbm affinity estimate (log intensity, higher = more binding, comparable within an allelic series); with SIX6 [12], 8.96 upbm affinity estimate (log intensity, higher = more binding, comparable within an allelic series). Besides, the binding signal with SIX6 [13] is 8.97 upbm affinity estimate (log intensity, higher = more binding, comparable within an allelic series).

Regarding CCGGCGCC, the binding signal with SIX6 [1] is 8.8 upbm affinity estimate (log intensity, higher = more binding, comparable within an allelic series); with SIX6 [2], 8.98 upbm affinity estimate (log intensity, higher = more binding, comparable within an allelic series); with SIX6 [3], 8.96 upbm affinity estimate (log intensity, higher = more binding, comparable within an allelic series); with SIX6 [4] it was 9.05 upbm affinity estimate (log intensity, higher = more binding, comparable within an allelic series); with SIX6 [5] it was 9 upbm affinity estimate (log intensity, higher = more binding, comparable within an allelic series); with SIX6 [6], 8.85 upbm affinity estimate (log intensity, higher = more binding, comparable within an allelic series). The binding signal is 9.03 upbm affinity estimate (log intensity, higher = more binding, comparable within an allelic series) with SIX6 [7]; 8.96 upbm affinity estimate (log intensity, higher = more binding, comparable within an allelic series) with SIX6 [8]; 8.96 upbm affinity estimate (log intensity, higher = more binding, comparable within an allelic series) in the assay with SIX6 [9]; 8.98 upbm affinity estimate (log intensity, higher = more binding, comparable within an allelic series) with SIX6 [10]; 8.96 upbm affinity estimate (log intensity, higher = more binding, comparable within an allelic series) with SIX6 [11]; 9.02 upbm affinity estimate (log intensity, higher = more binding, comparable within an allelic series) with SIX6 [12]. For the same sequence, the binding signal in the assay with SIX6 [13] is 8.9 upbm affinity estimate (log intensity, higher = more binding, comparable within an allelic series).

With ATATCACA, the binding signal with SIX6 [1] was 11.3 upbm affinity estimate (log intensity, higher = more binding, comparable within an allelic series); with SIX6 [2] it was 10.3 upbm affinity estimate (log intensity, higher = more binding, comparable within an allelic series); in the assay with SIX6 [3], 11.3 upbm affinity estimate (log intensity, higher = more binding, comparable within an allelic series); with SIX6 [4], 9.9 upbm affinity estimate (log intensity, higher = more binding, comparable within an allelic series); with SIX6 [5], 10.7 upbm affinity estimate (log intensity, higher = more binding, comparable within an allelic series); with SIX6 [6], 11 upbm affinity estimate (log intensity, higher = more binding, comparable within an allelic series). The binding signal with SIX6 [7] was 10.4 upbm affinity estimate (log intensity, higher = more binding, comparable within an allelic series); with SIX6 [8], 11.3 upbm affinity estimate (log intensity, higher = more binding, comparable within an allelic series); with SIX6 [9] it was 11.1 upbm affinity estimate (log intensity, higher = more binding, comparable within an allelic series); with SIX6 [10], 11.2 upbm affinity estimate (log intensity, higher = more binding, comparable within an allelic series); with SIX6 [11] it was 11.1 upbm affinity estimate (log intensity, higher = more binding, comparable within an allelic series); with SIX6 [12], 11 upbm affinity estimate (log intensity, higher = more binding, comparable within an allelic series). In the assay with SIX6 [13], the binding signal is 11 upbm affinity estimate (log intensity, higher = more binding, comparable within an allelic series).

On to CGCAACCG, for which the binding signal with SIX6 [1] was 9.24 upbm affinity estimate (log intensity, higher = more binding, comparable within an allelic series); with SIX6 [2] it was 9.05 upbm affinity estimate (log intensity, higher = more binding, comparable within an allelic series); with SIX6 [3] it was 9.23 upbm affinity estimate (log intensity, higher = more binding, comparable within an allelic series); with SIX6 [4] it was 9.03 upbm affinity estimate (log intensity, higher = more binding, comparable within an allelic series); with SIX6 [5] it was 9.16 upbm affinity estimate (log intensity, higher = more binding, comparable within an allelic series); in the assay with SIX6 [6] it was 9.07 upbm affinity estimate (log intensity, higher = more binding, comparable within an allelic series). For the same sequence, the binding signal was 9.2 upbm affinity estimate (log intensity, higher = more binding, comparable within an allelic series) in the assay with SIX6 [7]; 9.18 upbm affinity estimate (log intensity, higher = more binding, comparable within an allelic series) with SIX6 [8]; 9.31 upbm affinity estimate (log intensity, higher = more binding, comparable within an allelic series) with SIX6 [9]; 9.14 upbm affinity estimate (log intensity, higher = more binding, comparable within an allelic series) with SIX6 [10]; 9.12 upbm affinity estimate (log intensity, higher = more binding, comparable within an allelic series) in the assay with SIX6 [11]; 9.2 upbm affinity estimate (log intensity, higher = more binding, comparable within an allelic series) in the assay with SIX6 [12]. For the same sequence, the binding signal with SIX6 [13] was 9.15 upbm affinity estimate (log intensity, higher = more binding, comparable within an allelic series).

In the case of AGATCCTC, the binding signal in the assay with SIX6 [1] was 10.5 upbm affinity estimate (log intensity, higher = more binding, comparable within an allelic series); with SIX6 [2], 9.98 upbm affinity estimate (log intensity, higher = more binding, comparable within an allelic series); in the assay with SIX6 [3], 10.3 upbm affinity estimate (log intensity, higher = more binding, comparable within an allelic series); in the assay with SIX6 [4], 9.64 upbm affinity estimate (log intensity, higher = more binding, comparable within an allelic series); in the assay with SIX6 [6], 10.5 upbm affinity estimate (log intensity, higher = more binding, comparable within an allelic series); with SIX6 [7], 9.91 upbm affinity estimate (log intensity, higher = more binding, comparable within an allelic series). The binding signal in the assay with SIX6 [9] is 10.6 upbm affinity estimate (log intensity, higher = more binding, comparable within an allelic series); in the assay with SIX6 [10], 10.4 upbm affinity estimate (log intensity, higher = more binding, comparable within an allelic series); in the assay with SIX6 [11], 10.2 upbm affinity estimate (log intensity, higher = more binding, comparable within an allelic series); with SIX6 [12] it was 10.4 upbm affinity estimate (log intensity, higher = more binding, comparable within an allelic series).
